Activity calls are given as the source filed them. The calls were made as follows: active = hit-call score of the fitted dose curve at least 0.9, where 1 is the maximum; inactive = score below 0.9.
These compounds were tested against human FLT4 Receptor Tyrosine Kinase, FLT4 (gene 2324) (UniProt P35916) (assay: ERF_FR_ENZ_hFLT4: Eurofins (ERF) Enzymatic Radiometric [Km ATP] KinaseProfiler LeadHunter Assay for human FLT4 Receptor Tyrosine Kinase).
Method: ERF_FR_ENZ_hFLT4 is a biochemical, single-readout assay that uses extracted gene-proteins in a cell-free assay. Measurements were taken 1.5 hour after chemical dosing in a 96-well plate. See FLT4 Human RTK Kinase Enzymatic LANCE Assay [Km ATP], Cerep.ERF_FR_ENZ_hFLT4 is an assay component calculated from the ERF_FR_ENZ_hFLT4 assay. It is designed to measure enzyme activity using a type of enzyme reporter as detected by fluorescence intensity with LANCE technology.Data from the assay component ERF_FR_ENZ_hFLT4 was analyzed at the assay endpoint, ERF_FR_ENZ_hFLT4, in the positive analysis fitting direction relative to DMSO as the negative control and baseline of activity. Using a type of enzyme reporter, loss-of-signal activity can be used to understand changes in enzymatic activity as they relate to gene FLT4. To generalize the intended target to other relatable targets, this assay endpoint is annotated to the kinase intended target family, where the subfamily is receptor tyrosine kinase.
Flt4 (h) is incubated with 8 mM MOPS pH 7.0, 0.2 mM EDTA, 500 uM […], 10 mM MgAcetate and [gamma-33P]-ATP (specific activity and concentration as required). The reaction is initiated by the addition of the Mg/ATP mix. After incubation for 40 minutes at room temperature, the reaction is stopped by the addition of phosphoric acid to a concentration of 0.5%. […]

Sequence of human FLT4 Receptor Tyrosine Kinase, FLT4 (gene 2324) (P35916 whole entry, looked up): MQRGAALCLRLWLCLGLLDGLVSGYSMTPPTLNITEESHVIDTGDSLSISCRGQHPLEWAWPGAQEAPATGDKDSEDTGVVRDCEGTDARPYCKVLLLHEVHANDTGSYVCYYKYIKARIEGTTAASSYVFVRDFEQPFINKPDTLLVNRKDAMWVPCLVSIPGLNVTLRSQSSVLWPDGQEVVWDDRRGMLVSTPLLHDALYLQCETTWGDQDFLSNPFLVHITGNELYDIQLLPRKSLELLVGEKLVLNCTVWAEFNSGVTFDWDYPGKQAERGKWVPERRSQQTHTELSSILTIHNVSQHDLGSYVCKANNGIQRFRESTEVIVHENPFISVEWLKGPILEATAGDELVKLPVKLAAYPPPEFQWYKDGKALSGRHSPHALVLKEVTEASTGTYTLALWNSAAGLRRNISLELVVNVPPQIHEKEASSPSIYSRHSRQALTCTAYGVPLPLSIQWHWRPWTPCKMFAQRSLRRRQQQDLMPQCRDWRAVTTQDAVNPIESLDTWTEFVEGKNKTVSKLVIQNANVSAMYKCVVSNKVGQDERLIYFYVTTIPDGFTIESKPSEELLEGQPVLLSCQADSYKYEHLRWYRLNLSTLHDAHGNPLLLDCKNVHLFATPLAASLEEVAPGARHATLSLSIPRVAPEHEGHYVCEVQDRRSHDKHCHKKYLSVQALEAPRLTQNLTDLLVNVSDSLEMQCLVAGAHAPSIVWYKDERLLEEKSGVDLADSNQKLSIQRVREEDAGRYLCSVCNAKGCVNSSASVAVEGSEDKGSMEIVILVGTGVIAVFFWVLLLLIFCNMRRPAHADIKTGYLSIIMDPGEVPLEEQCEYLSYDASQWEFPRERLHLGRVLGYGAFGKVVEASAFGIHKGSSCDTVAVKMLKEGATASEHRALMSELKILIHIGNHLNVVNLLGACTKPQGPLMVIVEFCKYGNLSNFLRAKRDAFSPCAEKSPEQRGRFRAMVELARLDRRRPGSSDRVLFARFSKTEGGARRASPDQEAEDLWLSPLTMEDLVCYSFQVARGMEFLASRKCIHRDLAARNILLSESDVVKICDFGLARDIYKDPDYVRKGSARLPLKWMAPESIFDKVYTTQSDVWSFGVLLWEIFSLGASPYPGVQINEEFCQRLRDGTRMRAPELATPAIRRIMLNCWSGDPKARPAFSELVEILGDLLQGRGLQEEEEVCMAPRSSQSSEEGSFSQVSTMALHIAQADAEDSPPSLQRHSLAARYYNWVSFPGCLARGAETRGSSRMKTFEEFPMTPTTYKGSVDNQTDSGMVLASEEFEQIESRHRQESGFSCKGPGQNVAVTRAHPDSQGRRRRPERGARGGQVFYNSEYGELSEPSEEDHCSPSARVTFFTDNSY

**Q.** Which AC50 does the source give for `O=C(/C=C/c1ccc(O)cc1)CC(=O)/C=C/c1ccc(O)cc1` here?
**A.** 1.91 µM (active)

Reference: PubChem BioAssay AID2284088 (EPA ToxCast)
